Measurements as given in PubChem BioAssay (EPA / NIEHS).
Inconclusive results are not listed. Activity calls are given as the source filed them. Rule for the calls, unless noted: active = hit-call score of the fitted dose curve at least 0.9, where 1 is the maximum; inactive = score below 0.9.

Legend:
[1] = CCTE_Mundy_HCI_Cortical_Synap_Neur_Matur_NeuriteLength: CCTE's Synaptogenesis and Neurite Maturation Assay in rat cortical cells for Neurite Length, Mundy Lab (AID 2284214)
Procedure, shortened: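 Cultures of rat primary cortical cells received chemical at DIV 7 and were fixed at DIV 12, after glial arrest with AraC at DIV 5. Neurite length was measured by automated imaging of MAP2 immunofluorescence.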

[2] = CCTE_Mundy_HCI_Cortical_Synap_Neur_Matur_SynapseCount: CCTE's Synaptogenesis and Neurite Maturation Assay in rat cortical cells for Synapse Count, Mundy Lab (AID 2284218)
Procedure, shortened: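 Cells were plated, allowed 2 hr to attach, treated with AraC at DIV 5, then exposed to chemicals from DIV 7 until DIV 12. After fixation and MAP2/synaptophysin immunolabelling, synapses per neuron were quantified by automated imaging against DMSO.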

[3] = CCTE_Mundy_HCI_Cortical_Synap_Neur_Matur_NeuriteCount: CCTE's Synaptogenesis and Neurite Maturation Assay in rat cortical cells for Neurite Count, Mundy Lab (AID 2284222)
Procedure, shortened: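 Primary rat cortical cells were plated, treated with AraC at DIV 5, then exposed to chemicals from DIV 7 through DIV 12. After fixation and immunostaining for MAP2 and synaptophysin, imaging quantified neurites, with DMSO as the negative control.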

[4] = CCTE_Mundy_HCI_Cortical_Synap_Neur_Matur_CellBodySpotCount: CCTE's Synaptogenesis and Neurite Maturation Assay in rat cortical cells for Cell Body Spot Count, Mundy Lab (AID 2284223)
Procedure, shortened: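 Read-out: cell body-associated synaptophysin puncta per neuron, imaged after MAP2, synaptophysin and Hoechst staining. Rat cortical cells, AraC DIV 5, chemical dosing DIV 7, fixation DIV 12. Activity fitted in positive direction relative to DMSO baseline.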

[5] = CCTE_Mundy_HCI_hNP1_Pro_ResponderAvgInten: CCTE's Proliferation Assay in human neuroprogenitor cells, Mundy Lab (AID 2284224; active = hit-call score of the fitted dose curve at least 0.9, where 1 is the maximum;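 note: human neural progenitor cells hNP1 derived from WA09 embryonic stem cells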)
Procedure, shortened: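 Human neuroprogenitors (hNP1, WA09 lineage) receive test chemical after 40 to 44 hours of attachment. A four-hour BrdU pulse begins twenty hours later, followed by fixation and high content imaging; signal is referenced to DMSO controls.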

[6] = UKN2_HCS_IMR90_cell_viability: Viability Assessment in the University of Konstanz (UKN) Leist Lab Neural Crest Cell Migration Assay in human induced IMR90 Pluripotent Stem Cells (UKN2) (AID 2284233);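 note: viability of neural crest cells differentiated from IMR90 iPSC measured by calcein-AM fluorescence imaging; cells exposed to compound for 24 h after a 24 h migration phase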
Procedure, shortened: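 cMINC format, iPSC-derived neural crest (IMR90); 24 h migration (EGF/FGF, N2-S), then 24 h toxicant. Calcein-AM/H-33342 stain 30 min; fluorescence intensity by HCS; DMSO-normalised, bidirectional fitting.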

[7] = CCTE_Mundy_HCI_Cortical_NOG_NeuronCount: CCTE's Neurite Outgrowth Assay in rat cortical cells for Neuron Count, Mundy Lab (AID 2284236; active = hit-call score of the fitted dose curve at least 0.9, where 1 is the maximum;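 note: neurons counted by imaging betaIII-tubulin and Hoechst stained cortical cells; cells exposed to compound for about 48 hours before fixation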)
Procedure, shortened: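 Read-out: neuron number by high-content imaging of betaIII-tubulin (Alexa Fluor-488) and Hoechst-labelled rat primary cortical cells.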

[8] = CCTE_Mundy_HCI_Cortical_NOG_BPCount: CCTE's Neurite Outgrowth Assay in rat cortical cells for Branch Point Count, Mundy Lab (AID 2284237)
Procedure, shortened: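 Measured 50.33 h after dosing, this morphology endpoint uses rat primary cortical cultures labelled for betaIII-tubulin. Branch points are quantified by high-content imaging, with DMSO as negative control and baseline.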

[9] = CCTE_Mundy_HCI_hNP1_Casp3_7: CCTE's Caspase-Glo 3/7 Assay in human neuroprogenitor cells for Apoptosis, Mundy Lab (AID 2284240)
Procedure, shortened: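 Neuroepithelial-lineage stem cells from WA09 embryonic cells were treated with chemicals after 40–44 h of culture. Twenty-four hours later, caspase-3/7 activation was detected luminescently after a 30 min room-temperature reagent step, with DMSO as baseline.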

[10] = CCTE_Mundy_HCI_hNP1_CellTiter: CCTE's Cell Titer-Glo 2 Assay in human neuroprogenitor cells for Viability, Mundy Lab (AID 2284241; active = hit-call score of the fitted dose curve at least 0.9, where 1 is the maximum)
Procedure, shortened: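 Measures ATP content in human neural progenitors derived from WA09 embryonic cells. Read-out at 26.5 hours after dosing, with DMSO serving as the negative control and baseline.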

[11] = CCTE_Mundy_HCI_Cortical_Synap_Neur_Matur_NeuronCount: CCTE's Synaptogenesis and Neurite Maturation Assay in rat cortical cells for Neuron Count, Mundy Lab (AID 2284242; active = hit-call score of the fitted dose curve at least 0.9, where 1 is the maximum)
Procedure, shortened: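 Cortical cells from rat are plated, treated with AraC at DIV 5, and exposed to test chemicals with a media change at DIV 7. At DIV 12 they are fixed and immunostained (MAP2, synaptophysin), and imaged neuron counts are compared against DMSO controls.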

[12] = IUF_NPC2a_radial_glia_migration_120hr: Leibniz Research Institute for Environmental Medicine (IUF) 120-hour Neural Progenitor Cell Migration Assay for Radial Glia Migration (NPC2a) (AID 2284298)
Procedure, shortened: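 Hoechst-stained nuclei imaged at 120 h; algorithm maps sphere core by densest nuclei, sets migration edge at density threshold, gives radial glia migration distance (um) per well vs DMSO. hNPC spheres (0.3 mm), PDL/laminin, DMEM/F12 3:1 + 1% N2.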

[13] = IUF_NPC2a_radial_glia_migration_72hr: Leibniz Research Institute for Environmental Medicine (IUF) 72-hour Neural Progenitor Cell Migration Assay for Radial Glia Migration (NPC2a) (AID 2284299)
Procedure, shortened: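 Single 0.3 mm neurospheres were plated per well in N2 differentiation medium and exposed from the start of differentiation. After 72 hours, brightfield images were taken and radial glia migration from the sphere core edge was measured manually in four directions, averaged per well.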

[14] = IUF_NPC2b_neuronal_migration_120hr: Leibniz Research Institute for Environmental Medicine (IUF) 120-hour Neural Progenitor Cell Migration Assay for Neuron Migration (NPC2b) (AID 2284300)
Procedure, shortened: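 hNPC spheres, PDL/laminin, DMEM:F12 3:1 + 1% N2, 37C/5% CO2; 7 concentrations + solvent control (DMSO ≤0.1%), 5 d exposure, half-feed day 3. Fix 120 h, TUBB3 ICC, HCI: mean neuron migration distance ÷ glia distance.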

[15] = IUF_NPC3_neuronal_differentiation_120hr: Leibniz Research Institute for Environmental Medicine (IUF) 120-hour Neuronal Differentiation Assay (NPC3) (AID 2284301)
Procedure, shortened: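 Neuronal differentiation of primary human neural progenitors measured by high-content imaging: percent TUBB3+ of Hoechst+ nuclei within migrated area at 120 h, seven-point serial dilution plus solvent control, gain or loss relative to DMSO.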

[16] = IUF_NPC4_neurite_length_120hr: Leibniz Research Institute for Environmental Medicine (IUF) 120-hour Neuronal Morphology Assay for Neurite Length (NPC4) (AID 2284302)
Procedure, shortened: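 Neurons from differentiating human fetal neural progenitor spheres are scored for average neurite length after five days of compound exposure. Fitting uses DMSO as negative control.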

[17] = IUF_NPC5_oligodendrocyte_differentiation_120hr: Leibniz Research Institute for Environmental Medicine (IUF) 120-hour Oligodendrocyte Differentiation Assay (NPC5) (AID 2284304; active = hit-call score of the fitted dose curve at least 0.9, where 1 is the maximum;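 note: primary human fetal neural progenitor spheres plated to migrate and differentiate; share of O4-positive cells among Hoechst nuclei found by CNN image analysis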)
Procedure, shortened: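 hNPC spheres, fetal cortex GW 16-19; PDL/laminin, DMEM:F12 3:1 + 1% N2, 37C/5% CO2; 7 concentrations + solvent control, 5 d exposure, half-change day 3. Readout: %O4+ of Hoechst+ nuclei in migration area, CNN classification; DMSO baseline.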

[18] = IUF_NPC4_neurite_area_120hr: Leibniz Research Institute for Environmental Medicine (IUF) 120-hour Neuronal Morphology Assay for Neurite Area (NPC4) (AID 2284305; active = hit-call score of the fitted dose curve at least 0.9, where 1 is the maximum)
Procedure, shortened: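 Endpoint at 120 h: automated imaging of TUBB3/Hoechst-stained differentiating human neural progenitor spheres, neurite area per neuron from skeletonization. DMSO solvent control, not above 0.1%, set the baseline; medium was half-replaced on day 3.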

[19] = IUF_NPC2-5_cytotoxicity_72hr: Cytotoxicity Assessment at 72 hours in the Leibniz Research Institute for Environmental Medicine (IUF) Neural Progenitor Cell Migration and Differentiation Assay for Cytotoxicity (NPC2-5) (AID 2284306; active = hit-call score of the fitted dose curve at least 0.9, where 1 is the maximum;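 note: LDH release into supernatant measured by resorufin fluorescence marking membrane damage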)
Procedure, shortened: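 Primary human neural progenitor spheres migrate and differentiate on laminin. Compound is present from the start of differentiation, with DMSO kept at or below 0.1%. At 72 h, supernatant LDH is quantified fluorometrically, with values fitted in the positive direction.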

[20] = IUF_NPC2-5_cytotoxicity_120hr: Cytotoxicity Assessment at 120 hours in the Leibniz Research Institute for Environmental Medicine (IUF) Neural Progenitor Cell Migration and Differentiation Assay (NPC2-5) (AID 2284307; active = hit-call score of the fitted dose curve at least 0.9, where 1 is the maximum)
Procedure, shortened: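 hNPC spheres on PDL/laminin, N2 medium, 37C; 7 concs + solvent control, DMSO ≤0.1%; 5-day exposure, half medium changed day 3. LDH in supernatant at 120 h, resazurin→resorufin fluorescence, gain-of-signal.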

[21] = IUF_NPC2-5_cell_number_120hr: Cell Number Assessment at 120 hours in the Leibniz Research Institute for Environmental Medicine (IUF) Neural Progenitor Cell Migration and Differentiation Assay (NPC2-5) (AID 2284308);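 note: count of Hoechst-stained nuclei in migration zone around plated human neural progenitor spheres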
Procedure, shortened: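 Hoechst-stained nuclei within the migration area were counted by automated high content imaging after 120 h. Single hNPC spheres differentiated on poly-D-lysine/laminin in DMEM/F12 (3:1) with 1% N2, compound present throughout, DMSO ≤0.1%.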

[22] = IUF_NPC2-5_viability_120hr: Viability Assessment at 120 hours in the Leibniz Research Institute for Environmental Medicine (IUF) Neural Progenitor Cell Migration and Differentiation Assay (NPC2-5) (AID 2284312)
Procedure, shortened: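 Human fetal (GW 16-19) neural progenitor spheres of 0.3 mm were plated on poly-D-lysine/laminin in N2 differentiation medium and exposed from day 0 for 120 h, with half-medium refresh at day 3. Viability was read as alamar blue resazurin-to-resorufin fluorescence against DMSO.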

[23] = CCTE_Mundy_HCI_iCellGluta_NOG_NeuriteLength: CCTE's Neurite Outgrowth Assay in iCellGluta cells for Neurite Length, Mundy Lab (AID 2284318; active = hit-call score of the fitted dose curve at least 0.9, where 1 is the maximum)
Procedure, shortened: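 Automated high-content imaging of betaIII-tubulin (Alexa Fluor-488) and Hoechst-stained cells gave neurite length, normalized to the DMSO baseline.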

[24] = IUF_NPC1_cytotoxicity_72hr: Cytotoxicity Assessment at 72 hours in the Leibniz Research Institute for Environmental Medicine (IUF) Neural Progenitor Cell Proliferation Assay (NPC1) (AID 2284332; active = hit-call score of the fitted dose curve at least 0.9, where 1 is the maximum;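 note: rising LDH signal means more cytotoxicity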)
Procedure, shortened: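 Membrane-integrity loss is scored from LDH released into the medium, detected as resorufin fluorescence, with activity fitted upward relative to baseline. Test material stays on human fetal-derived progenitor spheres for 72 h.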

[25] = CCTE_Mundy_HCI_iCellGluta_NOG_NeuriteCount: CCTE's Neurite Outgrowth Assay in iCellGluta cells for Neurite Count, Mundy Lab (AID 2284342; active = hit-call score of the fitted dose curve at least 0.9, where 1 is the maximum;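 note: chemical exposure about 48 hours starting 2 hours after plating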)

Measured: outcome

CC(=O)N[C@@H](CC(=O)O)C(=O)O
inactive: all assays above
